The record followed here is PubChem BioAssay (NCI).

Among the test systems are T-47D breast; BT-549 breast; MDA-MB-435 melanoma; SW-620 colon; MCF7 breast; HCT-116 colon; HCC-2998 colon; KM12 colon.
Holding throughout (test): NCI-60 one-dose screen, 48 h (100 = growth as untreated, 0 = no growth, -100 = all killed)
Common to all, as to conditions: 10 µM unless noted

Molecules are shown by their SMILES. About 83,000 compounds went through this panel and 20% of them were active in at least one assay; those are over-represented in the sample as a whole.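 Each cell line was grown in a 96-well plate and treated with one concentration of compound for 48 hours. Values below 10 were considered active.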 Values without a mark were called inactive. Activity calls are given as the source filed them.

`CCCCN1C(=O)/C(=c2\sc3n(c2=O)C2C(NN=3)N(CC)C(=O)N2CC)c2cccc(C)c21` (stereo not given): the growth in the assay with T-47D breast was 41.4%; with BT-549 breast, 82.4%; in the assay on MDA-MB-435 melanoma, -31% (active); in the assay with SW-620 colon, 39.7%; in the assay with MCF7 breast, 21.1%; with HCT-116 colon, 24.8%. For the same molecule, the values for the growth in the assay with HCC-2998 colon and in the assay with KM12 colon were 61.1% and 33.3%, respectively.
Take `COc1ccc(C2CC(c3cccc(OCCCCOc4cccc(C5=NOC(c6ccc(OC)cc6)C5)c4)c3)=NO2)cc1` (stereo not given): the growth with T-47D breast was 73.7%; in the assay on BT-549 breast it was 113%; in the assay with MDA-MB-435 melanoma it was 105%; in the assay on SW-620 colon, 32.9%; in the assay on MCF7 breast, 15%; with HCT-116 colon, -21.9% (active). Besides, the figures for the growth with HCC-2998 colon and with KM12 colon were 101% and 76.2%, respectively.
Consider `NS(=O)(=O)c1cccc(Nc2nc(SCC(=O)c3ccc(Cl)cc3)nc3c2CCC3)c1`, for which the growth in the assay on T-47D breast is 90.4%; in the assay with BT-549 breast it was 84.7%; with MDA-MB-435 melanoma, 99.2%; in the assay with SW-620 colon, 102%; in the assay with MCF7 breast it was 82.9%; with HCT-116 colon, 95.7%. In addition, the growth is 107% in the assay with HCC-2998 colon and 105% with KM12 colon.
As to `Fc1ccc(-c2cn3c(-c4c[nH]c5ccc(Br)cc45)csc3n2)cc1`, the growth with T-47D breast is 66.3%; with BT-549 breast, 95.4%; with MDA-MB-435 melanoma it was 83.1%; in the assay on SW-620 colon, 81.4%; with MCF7 breast it was 60.9%; in the assay on HCT-116 colon it was 73.8%. In addition, the growth in the assay on HCC-2998 colon is 100%; in the assay on KM12 colon it was 66.5%.
With `COc1cc2c3c(cc4c5c(ccc4c3c1OC)OCO5)N(CCN(C)C)C2=O`, the growth in the assay on T-47D breast is -5.03% (active); in the assay with BT-549 breast, -6.3% (active); with MDA-MB-435 melanoma, -18.5% (active); in the assay on SW-620 colon it was 7.13% (active); with MCF7 breast, 0.153% (active); in the assay with HCT-116 colon it was -12.2% (active). The growth in the assay with HCC-2998 colon was -45.3% (active); in the assay with KM12 colon, 8.95% (active).
`Cc1ccc(-c2nc(SCC(=O)c3ccccc3)nc(Nc3ccc(S(N)(=O)=O)cc3)c2C#N)cc1`: the growth with T-47D breast is 83.9%; with BT-549 breast it was 73.8%; in the assay on MDA-MB-435 melanoma, 47%; in the assay with SW-620 colon it was 83.8%; in the assay on MCF7 breast, 65.1%; in the assay with HCT-116 colon it was 35.9%. Further, the growth with HCC-2998 colon was 106%; in the assay with KM12 colon, 72.8%.
Regarding `O=c1nc(Nc2ccc([N+](=O)[O-])cc2O)sc2ccccc12`, the growth in the assay with T-47D breast was 31.1%; with BT-549 breast, 50.6%; in the assay on MDA-MB-435 melanoma it was -42.9% (active); with SW-620 colon it was 22.3%; in the assay with MCF7 breast it was 18.1%; in the assay with HCT-116 colon, 20.2%. In addition, the growth was 62.4% in the assay on HCC-2998 colon and 23.9% in the assay with KM12 colon.
For the molecule `Oc1[nH]c2ccc(Cl)cc2c1N=Nc1nc(N=Nc2c(O)[nH]c3ccc(Cl)cc23)nc(N2CCCCC2)n1`, the growth was 81.5% with T-47D breast; 122% in the assay with BT-549 breast; 75.8% in the assay with MDA-MB-435 melanoma; 15.5% with SW-620 colon; 51.7% in the assay with MCF7 breast; 23.9% in the assay with HCT-116 colon. Moreover, the growth in the assay on HCC-2998 colon is 38.7%; in the assay on KM12 colon, 47.6%.
With `N#Cc1c(-c2cccs2)cc(-c2cnccn2)nc1SCC(=O)N/N=C/c1ccccc1`, the growth is 25.6% in the assay with T-47D breast; 14.8% with BT-549 breast; 23.6% with MDA-MB-435 melanoma; 8.83% (active) with SW-620 colon; 19.4% in the assay on MCF7 breast; -23.6% (active) in the assay with HCT-116 colon. For the same molecule, the growth was 71% with HCC-2998 colon and 33.2% in the assay on KM12 colon.
As for `Cc1ccc2c(n1)C(=O)C(Cl)=C(Nc1ccc(C(=O)OC(C)(C)C)cc1)C2=O`, the growth with T-47D breast is -8.23% [9.25 µM] (active); with BT-549 breast, 84% [9.25 µM]; in the assay with MDA-MB-435 melanoma it was 87.6% [9.25 µM]; with SW-620 colon it was -42% [9.25 µM] (active); with MCF7 breast, 11.3% [9.25 µM]; in the assay with HCT-116 colon it was -70.5% [9.25 µM] (active). Besides, the growth in the assay with HCC-2998 colon was 103% [9.25 µM]; in the assay with KM12 colon, 105% [9.25 µM].
With `N#Cc1cccc(-c2cc(-c3ccc4c(c3)OCCO4)[nH]n2)c1`, the growth with T-47D breast is 36.4%; in the assay on BT-549 breast it was 49.3%; with MDA-MB-435 melanoma, -24.6% (active); in the assay with SW-620 colon it was 27.5%; in the assay on MCF7 breast it was 12.2%; in the assay on HCT-116 colon, 23.1%. The growth with HCC-2998 colon is 47.3%; with KM12 colon, 36.4%.
Take `COc1ccc2sc(NC(=O)CCCCCCNC(=O)C(O)(O)C(F)(F)F)nc2c1`: the growth in the assay on T-47D breast was 8.02% (active); with BT-549 breast, 7.95% (active); with MDA-MB-435 melanoma it was 1.37% (active); in the assay with SW-620 colon, 5.18% (active); in the assay with MCF7 breast, 9.01% (active); in the assay with HCT-116 colon, 0.844% (active). Also, the results for the growth in the assay with HCC-2998 colon and in the assay on KM12 colon were -45.9% (active) and -15.1% (active), respectively.
With `Brc1cc(-c2cc(-c3ccc4c(c3)OCCO4)[nH]n2)cs1`, the growth with T-47D breast is 38.5%; in the assay with BT-549 breast, 66%; with MDA-MB-435 melanoma, -26.8% (active); with SW-620 colon, 36.7%; with MCF7 breast it was 14.7%; in the assay on HCT-116 colon it was 41.5%. The growth was 62.1% in the assay on HCC-2998 colon and 27.7% in the assay with KM12 colon.
As to `Cc1cc2nc3c4cc(C#N)ccc4n(CCN(C)C)c3nc2cc1C`, the growth in the assay with T-47D breast was 20.2%; with BT-549 breast, -28.3% (active); with MDA-MB-435 melanoma, -27.4% (active); in the assay with SW-620 colon, -9.39% (active); in the assay with MCF7 breast it was 2.34% (active); in the assay on HCT-116 colon, -33.3% (active). Further, the results for the growth in the assay with HCC-2998 colon and in the assay on KM12 colon were -73% (active) and -3.36% (active), respectively.
On to `CC1=C(C)C(=O)C(Nc2ccc(C)cc2)=C(Br)C1=O`, for which the growth was 15.7% in the assay with T-47D breast; 104% with BT-549 breast; 103% in the assay with MDA-MB-435 melanoma; 103% in the assay with SW-620 colon; 76% in the assay on MCF7 breast; 35.4% with HCT-116 colon. For the same molecule, the growth in the assay with HCC-2998 colon and in the assay with KM12 colon was 104% in each case.
